The results in this text go back to PubChem BioAssay (EPA / NIEHS).

Values joined by “and” are separate entries in the source; they are usually repeats but may differ in a detail not shown here. Identical values can stand only once. Records with an inconclusive call do not appear. More than one record can exist for a structure, and the calls need not agree. Active and inactive are the calls of the source. Rule for the calls, unless noted: active = hit-call score of the fitted dose curve at least 0.9, where 1 is the maximum; inactive = score below 0.9.

Experiment [1] is described as follows: CCTE_Shafer_MEA_acute_AB: CCTE's Alamar Blue Assay for Cytotoxicity in the Neural Acute Assay, Shafer Lab (AID 2284069; active = hit-call score of the fitted dose curve at least 0.9, where 1 is the maximum;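 note: active compounds lower the viability signal compared with DMSO wells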). In short, it runs like this: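 Cytotoxicity endpoint for acute MEA exposures of primary rat cortical neurons on day 13 or 15. Resazurin reduction is read fluorescently at 544/590 nm, with DMSO as the negative-control baseline.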
Experiment [2] is described as follows: CCTE_Shafer_MEA_dev_network_spike_peak: CCTE's Neural Network Formation Assay for Mean Number of Electrodes in Network Spike, Shafer Lab (AID 2284049).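 Note: fitted for loss of signal meaning fewer electrodes in network spikes than DMSO.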 In short, it runs like this:
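Continuous 12-day exposure of rat cortical cultures, starting at plating, on MEA plates. Endpoint: electrodes participating in network-spike peaks, AUC across DIV 5–12, DMSO as negative control.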

A short description of experiment [3]: CCTE_Shafer_MEA_dev_spike_duration_mean: CCTE's Neural Network Formation Assay for Mean Spike Duration, Shafer Lab (AID 2284051).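 Note: mean network spike duration pooled as area under curve over DIV 5 to 12 recordings; potency for a decrease in mean network spike duration versus DMSO.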 In short, it runs like this:
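With DMSO as baseline, loss of mean network spike duration was scored from extracellular recordings of rat cortical neurons on MEA plates. Exposure spanned plating to DIV 12; the four recording days were collapsed into one AUC value.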

Experiment [4] is described as follows: CCTE_Shafer_MEA_dev_network_spike_duration_std: CCTE's Neural Network Formation Assay for Standard Deviation of Network Spike Duration, Shafer Lab (AID 2284052).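 Note: area under curve of spike duration SD across recording days 5 to 12; hits are decreases in network spike duration SD versus DMSO vehicle.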 In short, it runs like this:
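Developing networks of rat cortical neurons were exposed over twelve days in vitro on 48-well MEA plates. Trapezoidal AUC of recordings (DIV 5–12) was analysed for signal loss relative to DMSO vehicle.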

Experiment [5] is described as follows: CCTE_Shafer_MEA_dev_per_network_spike_spike_number_mean: CCTE's Neural Network Formation Assay for Mean Number of Spikes in a Network Spike, Shafer Lab (AID 2284053).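 For AC50: fitted as decrease in spikes per network spike relative to DMSO.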 Summed up:
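First, rat cortical cells (1.5 x 10^5/well) were seeded onto MEA wells; second, dosing began at plating and was refreshed on DIV 5 and 9; finally, network-spike spike counts across DIV 5–12 were summarized as AUC.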

Experiment [6] can be described thus: CCTE_Shafer_MEA_dev_per_network_spike_spike_percent: CCTE's Neural Network Formation Assay for Percent of Spikes in a Network Spike, Shafer Lab (AID 2284054). Summed up:
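Primary rat cortical neurons on 16-electrode MEA wells (PEI-coated, laminin at plating), exposed from day 0 with renewal at DIV 5 and 9; spikes within 0.05 s of network-spike peaks over total spikes, AUC across days 5, 7, 9, 12.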

Experiment [7] can be described thus: UKN5_HCS_SBAD2_cell_viability: Viability Assessment in the University of Konstanz (UKN) Leist Lab Neurite Outgrowth Assay in human iPSC-derived immature Dorsal Root Ganglia Neurons (UKN5) (AID 2284056). Summed up:
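iPSC-derived immature peripheral neurons (SBAD2) seeded on Matrigel with CHIR99021, SU5402 and DAPT, dosed 1 h later for 24 h. Viability from Hoechst H-33342 and calcein-AM live staining, high-content imaging; bidirectional fit versus DMSO.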

Experiment [8] is described as follows: CCTE_Shafer_MEA_dev_LDH: CCTE's Lactate Dehydrogenase Assay for Cytotoxicity in the Neural Network Formation Assay, Shafer Lab (AID 2284068; active = hit-call score of the fitted dose curve at least 0.9, where 1 is the maximum;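 note: exposure for twelve days from plating with re-dosing on DIV 5 and 9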). Summed up:
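Developing rat cortical networks on MEA plates are exposed to compound for 12 days from plating. LDH activity is measured spectrophotometrically, with DMSO as baseline.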

Experiment [9] can be described thus: UKN5_HCS_SBAD2_neurite_outgrowth: University of Konstanz (UKN) Leist Lab Neurite Outgrowth Assay in human iPSC-derived immature Dorsal Root Ganglia Neurons (UKN5) (AID 2284070). As to conditions: actives raise or lower the signal. Summed up: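 SBAD2 iPSC-derived immature peripheral neurons on Matrigel, 100.000 cells/cm2, medium with CHIR99021 (1.5 uM), SU5402 (5 uM), DAPT (5 uM); compound added 1 h post-seeding for 24 h. Calcein-AM neurite area by high-content imaging; Hoechst H-33342 viability; bidirectional fit vs DMSO.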

A short description of experiment [10]: CCTE_Shafer_MEA_dev_AB: CCTE's Alamar Blue Assay for Cytotoxicity in the Neural Network Formation Assay, Shafer Lab (AID 2284083; active = hit-call score of the fitted dose curve at least 0.9, where 1 is the maximum;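 note: resazurin reduction fluorescence as viability of cultured neurons; twelve days of exposure from plating with re-dosing on DIV 5 and 9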). Summed up:
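Cytotoxicity companion to the developmental MEA: primary rat cortical neurons, 12-day exposure starting day 0, compound refreshed DIV 5 and 9; resazurin fluorescence, fitted against DMSO vehicle.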

Experiment [11] in a line: CCTE_Shafer_MEA_dev_mutual_information_norm: CCTE's Neural Network Formation Assay for Mutual Information Normalization, Shafer Lab (AID 2284091).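 For AC50: mutual information between electrodes summarised as area under curve across four recording days; potency is for a decrease in mutual information relative to DMSO.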 In short, it runs like this:
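Rat cortical cultures, 48-well MEA, continuous exposure DIV 0–12 with full media/compound change DIV 5 and 9. Readout: inter-electrode mutual information, AxIS adaptive spike detection; AUC across DIV 5/7/9/12 recordings; DMSO baseline, negative fitting direction.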

The nature of experiment [12]: CCTE_Shafer_MEA_dev_correlation_coefficient_mean: CCTE's Neural Network Formation Assay for Mean Correlation Coefficient, Shafer Lab (AID 2284093).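 For AC50: well mean pairwise spike train correlation integrated as AUC over recording days 5 to 12; potency fitted for loss of correlation relative to DMSO vehicle wells.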 Summed up:
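Extracellular firing from rat cortical networks on 48-well MEAs, DMSO-referenced, negative fitting direction. Compound present from plating to DIV12; mean pairwise correlation per well integrated over DIV5–12 recordings by trapezoidal AUC.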

Experiment [13] in a line: UKN2_HCS_IMR90_neural_migration: University of Konstanz (UKN) Leist Lab Neural Crest Cell Migration Assay in human induced IMR90 Pluripotent Stem Cells (UKN2) (AID 2284204). As to conditions: actives raise or lower the signal. Summed up: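 iPSC-derived IMR90 neural crest cells on PLO/laminin/fibronectin were seeded around silicone stoppers; after stopper removal, migration in N2-S medium with EGF and FGF ran 24 h before 24 h chemical exposure. Calcein-AM/Hoechst high-content imaging; bidirectional fit versus DMSO.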

The nature of experiment [14]: UKN4_HCS_LUHMES_neurite_outgrowth: University of Konstanz (UKN) Leist Lab Neurite Outgrowth Assay in human LUHMES cells (UKN4) (AID 2284206). The following applies: actives raise or lower the signal. Summed up: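 Human LUHMES neuronal precursors, differentiated 2 days then replated without cAMP and GDNF, exposed to compounds for 24 h. Neurite area imaged by high-content microscopy after calcein-AM live staining; Hoechst H-33342 for viability; bidirectional fit versus DMSO.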

Experiment [15] can be described thus: IUF_NPC1b_proliferation_BrdU_72hr: Leibniz Research Institute for Environmental Medicine (IUF) 72-hour Neural Progenitor Cell Bromodeoxyuridine (BrdU) Proliferation Assay (NPC1b) (AID 2284207). Summed up: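 hNPC spheres (primary, GW 16-19 fetal cortex), single sphere/well, EGF+FGF medium; 72 h compound, no renewal; BrdU pulse last 16 h; luminescent ELISA; activity vs DMSO baseline; growth-factor withdrawal as positive control.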

Experiment [16] in a line: IUF_NPC1a_proliferation_area_72hr: Leibniz Research Institute for Environmental Medicine (IUF) 72-hour Neural Progenitor Cell Proliferation Area Assay (NPC1a) (AID 2284208). In short, it runs like this: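 Proliferation read as increase in sphere area by phase-contrast imaging over 72 h continuous compound exposure (no renewal) of hNPC spheres grown with EGF/FGF at 37C, 5% CO2. Growth-factor withdrawal served as positive control; DMSO as baseline.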

Experiment [17] in a line: IUF_NPC1_viability_72hr: Viability Assessment at 72 hours in the Leibniz Research Institute for Environmental Medicine (IUF) Neural Progenitor Cell Proliferation Assay (NPC1) (AID 2284209). Summed up: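 Single spheres (0.25-0.35 mm) of human fetal cortex-derived neural progenitor cells were grown in proliferation medium with EGF and FGF at 37C and 5% CO2. They were exposed for 72 h without renewal, and viability was read by alamar blue resorufin fluorescence.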

Experiment [18] can be described thus: CCTE_Mundy_HCI_Cortical_Synap_Neur_Matur_NeuriteSpotCountPerNeuriteLength: CCTE's Synaptogenesis and Neurite Maturation Assay in rat cortical cells for Neurite Spot Count per Neurite Length, Mundy Lab (AID 2284210). In short, it runs like this:
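Rat primary cortical cultures, glia arrested with AraC at DIV 5, were dosed with media change at DIV 7 and fixed at DIV 12. Synaptophysin puncta per MAP2-labelled neurite length were quantified by high-content imaging versus DMSO.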

A further experiment deals with DIO2 (gene 1734). As to the kind of experiment: CCTE_GLTED_hDIO2: CCTE's human Deiodinase 2 (DIO2) Inhibition Assay, Great Lakes Toxicology and Ecology Division (GLTED) Lab (AID 2284050; active = hit-call score of the fitted dose curve at least 0.9, where 1 is the maximum). In short, it runs like this: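 Cell-free human DIO2 incubated 3 h with chemical; liberated iodide quantified by Sandell-Kolthoff absorbance. Triplicate plates; loss of signal fitted vs DMSO.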

In another experiment the test system is DIO3 (gene 1735). Description: CCTE_GLTED_hDIO3: CCTE's human Deiodinase 3 (DIO3) Inhibition Assay, Great Lakes Toxicology and Ecology Division (GLTED) Lab (AID 2284055; active = hit-call score of the fitted dose curve at least 0.9, where 1 is the maximum;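 note: potency is for inhibition seen as loss of released iodide signal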). Summed up: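 Human DIO3 from an adenovirus expression system is incubated 3 h with test chemical. Released iodide is quantified by Sandell-Kolthoff absorbance, in triplicate plates. Loss of signal is fitted relative to DMSO.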

Take `N#CC(Br)Br`: in experiment [1], the molecule was called inactive.

For `CCC[CH2][Sn]([Cl])([CH2]CCC)[CH2]CCC`, the half-maximal activity concentration (AC50) in experiment [2] is 0.0754 µM (active); in [3] it was 0.0303 µM (active); in experiment [4], 13.8 nM (active); in experiment [5] it was 63.2 nM (active); in experiment [6], 77.7 nM (active); in experiment [7], 306 nM (active). Also, the concentration at half-maximal activity (AC50) in [8] was 84.3 nM (active); in [1] it was 1.92 µM (active) and 3.06 µM (active); in [9], 109 nM (active); in experiment [10], 81.4 nM (active); in experiment [11] it was 23.1 nM (active); in [12], 77.2 nM (active). The AC50 was 195 nM (active) in experiment [13]; 119 nM (active) in experiment [14]; 112 nM (active) in [15]; 673 nM (active) in [16]; 535 nM (active) in experiment [17]; 37.5 nM (active) in experiment [18].

Regarding `c1ccc(NNc2ccccc2)cc1`, the molecule was classed as inactive in experiment [1].

As for `ClC1=C(Cl)C2(Cl)C3C(Cl)C=CC3C1(Cl)C2(Cl)Cl` (stereo unspecified), the half-maximal activity concentration (AC50) in experiment [2] is 4.19 µM (active); in experiment [3], 4.2 µM (active); in experiment [4], 744 nM (active); in experiment [5] it was 2980 nM (active); in [6], 1400 nM (active); in experiment [8], 2980 nM (active). The values for the half-maximal activity concentration (AC50) in [10], in experiment [11] and in experiment [12] were 937 nM (active), 1520 nM (active) and 1970 nM (active), respectively. The molecule was called inactive in experiment [1] and in experiment [18].

With `ClC1=C(Cl)[C@]2(Cl)[C@H]3[C@H]([C@@H]4C=C[C@H]3C4)[C@@]1(Cl)C2(Cl)Cl`, the AC50 in experiment [2] was 5.55 µM (active); in experiment [3] it was 5.79 µM (active); in [5], 1980 nM (active); in experiment [6], 7670 nM (active); in [8], 6690 nM (active); in experiment [10], 7930 nM (active). Moreover, the AC50 in experiment [11] is 909 nM (active); in experiment [12], 1990 nM (active). Moreover, the molecule was classed as inactive in experiment [4].

For the molecule `Oc1ccc2ccc3cccc4ccc1c2c34`, the AC50 is 100000 nM (active) in the experiment on DIO2 (gene 1734) and 61400 nM (active) in the experiment on DIO3 (gene 1735).

Regarding `O=[N+]([O-])c1ccc(Oc2ccc(Cl)cc2Cl)cc1`, the outcome in experiment [1] was inactive.

With `COP(=S)(OC)SCN1C(=O)c2ccccc2C1=O`, the half-maximal activity concentration (AC50) was 37.6 µM (active) and 51.5 µM (active) in experiment [2]; 36.7 µM (active) and 23.6 µM (active) in experiment [3]; 31800 nM (active) in experiment [5]; 20200 nM (active) in experiment [6]; 28900 nM (active) in [8]; 31700 nM (active) in experiment [10]. Besides, the concentration at half-maximal activity (AC50) is 22700 nM (active) in [11], 19000 nM (active) in [12] and 499 nM (active) in [15]. The outcome in [4], in experiment [5], in experiment [6], in experiment [8], in experiment [10] and in [11] was inactive. Also, the molecule was classed as inactive in experiment [12], in experiment [13], in [16], in experiment [17] and in experiment [18].

Consider `C[N+](C)(C)CC1CO1` (stereo unspecified), for which the result in experiment [1] was inactive.

For the molecule `O=[N+]([O-])C(Br)(CO)CO`, the AC50 in experiment [1] is 26.9 µM (active).

Take `CCN(CC)N=O`: in [1], the result was inactive.
